Measured values from PubChem BioAssay (NCATS).
Results filed as inconclusive are left out. The source made the active and inactive calls. The call rests on the fitted dose curve; in most records, active means well fitted curve in the direction sought with a large enough effect; inconclusive means small, poorly fitted or top-dose-only effect, or another doubt; inactive means no such curve, though single readings can be large; an effect the other way counts as inactive or inconclusive.

Experiments:
[1] = Cell Viability - LYMP2-004 (AID 966); further: nearly all actives have a fitted effect of over 65% in size
Method in brief: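 Acute toxicity is scored as a concentration-dependent drop in intracellular ATP, quantified by luciferase luminescence, in human lymphoblastoid cells exposed to compound for 24 hr. AC50 derives from Hill-equation modelling.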

[2] = Cell Viability - LYMP2-005 (AID 967); further: series mostly up to about 92 µM
Method in brief: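 Human lymphoblastoid LYMP2-005 cells, 2,500 per well in complete medium, rested 5 h at 37C then compound-treated 24 h at 37C. Intracellular ATP read by CellTiter-Glo luminescence after 30 min at room temperature; AC50 from Hill-equation fits of concentration-response data.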

[3] = Cell Viability - LYMP2-009 (AID 968); further: series mostly up to about 92 µM; nearly all actives have a fitted effect of over 55% in size
[4] = Cell Viability - LYMP2-011 (AID 969); further: nearly all actives have a fitted effect of over 60% in size
Method in brief: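 Acute toxicity is scored as a concentration-dependent drop in intracellular ATP of a human lymphoblastoid line after 24 hr treatment. Values are AC50s modeled with the Hill equation.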

[5] = Cell Viability - LYMP2-013 (AID 970); further: series mostly up to about 92 µM; nearly all actives have a fitted effect of over 55% in size
Method in brief: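 Acute toxicity was measured in human lymphoblastoid cells (2500/well) exposed to compound titrations for 24 hr, with ATP luminescence (CellTiter-Glo) as read-out and AC50 fitted by Hill equation.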

[6] = Cell Viability - LYMP2-015 (AID 971); further: nearly all actives have a fitted effect of over 55% in size
Method in brief: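 Acute toxicity was scored as a concentration-dependent drop in intracellular ATP in lymphoblastoid cells after 24 hr compound exposure in complete medium. Detection used CellTiter-Glo luciferase luminescence.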

[7] = Cell Viability - LYMP2-017 (AID 972);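 further: series mostly up to about 92 µM; cells exposed to compound for 24 hours at 37 °C; nearly all actives have a fitted effect of over 55% in size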
Method in brief: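 Steps: plate 2500 lymphoblastoid cells per well; incubate 5 hr at 37 C; add compound across a concentration series and incubate 24 hr at 37 C; add CellTiter-Glo and read luminescence after 30 min at room temperature; fit Hill curves for AC50.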

[8] = Cell Viability - LYMP2-019 (AID 973); further: nearly all actives have a fitted effect of over 55% in size
Method in brief: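 Cells plated at 2500/well and allowed 5 hr at 37 C before compound addition. After 24 hr incubation, CellTiter-Glo reagent was added, plates sat 30 min at room temperature, and luminescence was recorded.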

[9] = Cell Viability - LYMP2-021 (AID 974)
Method in brief: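 Concentration-response cytotoxicity in a human lymphoblastoid line: 24 hr treatment at 37 C in complete culture medium, tetraoctylammonium bromide as positive control, luminescent ATP quantitation as viability measure.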

[10] = Cell Viability - LYMP2-025 (AID 976); further: series mostly up to about 92 µM
Method in brief: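 In qHTS format, LYMP2-025 lymphoblastoid cells in complete culture medium received compound for 24 hr; ATP-based CellTiter-Glo signal gave viability, with AC50 derived by Hill equation.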

[11] = Cell Viability - LYMP2-002 (AID 977);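 further: series mostly up to about 92 µM; compound exposure lasted 24 h at 37 °C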
Method in brief: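 Cytotoxicity is scored as concentration-dependent loss of cellular ATP in a human lymphoblastoid line after 24 hr compound treatment at 37 C. AC50 is obtained by modelling concentration-response data with the Hill equation.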

[12] = Cell Viability - LYMP2-006 (AID 978); further: series mostly up to about 92 µM; nearly all actives have a fitted effect of over 60% in size
Method in brief: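 Human lymphoblastoid cells (LYMP2-006), 2500/well in complete medium, were treated with compound for 24 hr at 37 C. Cellular ATP was read by CellTiter-Glo luminescence after 30 min, and AC50 values came from Hill-equation fits of concentration-response data.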

[13] = Cell Viability - LYMP2-007 (AID 979);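 further: cells exposed to compound for 24 h before reading; nearly all actives have a fitted effect of over 60% in size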
Method in brief: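 Acute toxicity is scored as a concentration-dependent fall in intracellular ATP in human lymphoblastoid cells treated 24 hr at 37 C, measured by luciferase luminescence; Hill-equation modelling yields AC50.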

[14] = Cell Viability - LYMP2-008 (AID 980); further: nearly all actives have a fitted effect of over 60% in size
Method in brief: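 Acute cytotoxicity is scored as concentration-dependent loss of cellular ATP in a human lymphoblastoid line after 24 hr treatment at 37 C. ATP is quantified by luciferase luminescence.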

[15] = Cell Viability - LYMP2-010 (AID 981)
Method in brief: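 Acute toxicity is scored as a concentration-dependent loss of cellular ATP in human lymphoblastoid cells after 24 hr compound exposure in complete medium. Tetraoctylammonium bromide is the positive control.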

[16] = Cell Viability - LYMP2-012 (AID 982)
[17] = Cell Viability - LYMP2-014 (AID 983); further: series mostly up to about 92 µM; nearly all actives have a fitted effect of over 50% in size
Method in brief: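 Decrease in intracellular ATP after 24 hr treatment at 37 C, measured by luciferase luminescence, indicated cytotoxicity. Concentration-response data were fitted with the standard Hill equation to give AC50.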

[18] = Cell Viability - LYMP2-016 (AID 984)
Method in brief: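 Human lymphoblastoid LYMP2-016 cells, 2500 per well, treated with compounds for 24 h at 37 C. Viability read as intracellular ATP by CellTiter-Glo luminescence after 30 min at room temperature; AC50 from Hill fits of concentration-response.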

[19] = Cell Viability - LYMP2-018 (AID 985);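 further: compound exposure lasted 24 hr at 37 °C; nearly all actives have a fitted effect of over 50% in size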
Method in brief: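 Acute cytotoxicity is scored as a concentration-dependent drop in intracellular ATP after 24 hr exposure of the lymphoblastoid line in complete culture medium, measured by luciferase luminescence. Potency is expressed as AC50 from Hill modelling.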

[20] = Cell Viability - LYMP2-023 (AID 975)
Method in brief: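 Concentration-dependent drop in intracellular ATP measures acute cytotoxicity in a human lymphoblastoid line treated for 24 hours in complete culture medium. AC50 values are taken from Hill-equation fits of qHTS data.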

Measured: Potency

Cc1cc(C(=O)O)ccc1[N+](=O)[O-]
inactive: [1] | [2] | [3] | [4] | [5] | [6] | [7] | [8] | [9] | [10] | [11] | [12] | [13] | [14] | [15] | [16] | [17] | [18] | [19]

Nc1cccc(C(F)(F)F)c1
inactive: [1] | [2] | [3] | [4] | [5] | [6] | [7] | [8] | [9] | [10] | [11] | [12] | [14] | [15] | [16] | [17] | [18] | [19]

Cc1cccc(C)c1
inactive: [1] | [2] | [3] | [4] | [5] | [6] | [7] | [8] | [9] | [10] | [11] | [12] | [13] | [14] | [15] | [16] | [17] | [18] | [19]

C=CC(=O)OCCCC
inactive: [1] | [2] | [3] | [4] | [5] | [6] | [7] | [8] | [20] | [10] | [12] | [14] | [16] | [17] | [18] | [19]

COc1ccc(OC)cc1
inactive: [1] | [2] | [3] | [4] | [5] | [6] | [7] | [8] | [20] | [11] | [12] | [13] | [15] | [16] | [17] | [18] | [19]

NS(=O)(=O)O
inactive: [1] | [2] | [3] | [4] | [5] | [6] | [7] | [8] | [20] | [10] | [11] | [12] | [13] | [15] | [16] | [17] | [18] | [19]

CC#N
inactive: [1] | [2] | [3] | [4] | [5] | [6] | [7] | [8] | [20] | [11] | [12] | [15] | [16] | [17] | [18] | [19]

Cc1cc(C2(c3cc(C)c(O)cc3C)OS(=O)(=O)c3ccccc32)c(C)cc1O
inactive: [1] | [2] | [3] | [4] | [5] | [6] | [7] | [9] | [20] | [10] | [12] | [13] | [15] | [16] | [17] | [18] | [19]

CSc1ccc(C=O)cc1
inactive: [1] | [2] | [3] | [4] | [5] | [6] | [8] | [9] | [20] | [10] | [11] | [12] | [13] | [14] | [16] | [17] | [18] | [19]
